Only some compounds are listed: those with a hit (about 4% of all), similar ones and a draw of the others.
UGM FP inh – M. tuberculosis UGM enzyme inhibitors, primary screen, biochemical, fluorescence polarization, single point | 0.06% of 320,000 active | inhibition, % at 10 µM | UDP-galactopyranose mutase (Mycobacterium tuberculosis (strain ATCC 25618 / H37Rv)), … | purified UGM, fluorescence polarization probe displacement; in the data active = inhibition above about 10%, passing the limit was not always enough
GDH-TPI counter – GDH-TPI coupling enzyme inhibitors, primary screen, artefact control for M. tuberculosis FBA inhibitor project, biochemical, absorbance, full deck; GDH-TPI coupled enzyme counterscreen, NADH absorbance; inhibition, % at 4.8 µM; 1.2% of 360,000 active; AID 588335, 2011; in the data active = inhibition above about 30%;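 also: 0% = DMSO wells and 100% = wells lacking the enzyme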
RecA intein inh – Mtb RecA intein splicing inhibitors, primary screen, biochemical, fluorescence, HTS | Protein RecA (Mycobacterium tuberculosis (strain ATCC 25618 / H37Rv)), P9WHJ3 | cell-free RecA intein splicing | inhibition, % (no concentration beside the values) | 0.75% of 290,000 active; in the data active = inhibition above about 30%;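 also: 0% = vehicle wells and 100% = reference inhibitor control wells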
Target sequence (P9WHJ3 whole entry, looked up): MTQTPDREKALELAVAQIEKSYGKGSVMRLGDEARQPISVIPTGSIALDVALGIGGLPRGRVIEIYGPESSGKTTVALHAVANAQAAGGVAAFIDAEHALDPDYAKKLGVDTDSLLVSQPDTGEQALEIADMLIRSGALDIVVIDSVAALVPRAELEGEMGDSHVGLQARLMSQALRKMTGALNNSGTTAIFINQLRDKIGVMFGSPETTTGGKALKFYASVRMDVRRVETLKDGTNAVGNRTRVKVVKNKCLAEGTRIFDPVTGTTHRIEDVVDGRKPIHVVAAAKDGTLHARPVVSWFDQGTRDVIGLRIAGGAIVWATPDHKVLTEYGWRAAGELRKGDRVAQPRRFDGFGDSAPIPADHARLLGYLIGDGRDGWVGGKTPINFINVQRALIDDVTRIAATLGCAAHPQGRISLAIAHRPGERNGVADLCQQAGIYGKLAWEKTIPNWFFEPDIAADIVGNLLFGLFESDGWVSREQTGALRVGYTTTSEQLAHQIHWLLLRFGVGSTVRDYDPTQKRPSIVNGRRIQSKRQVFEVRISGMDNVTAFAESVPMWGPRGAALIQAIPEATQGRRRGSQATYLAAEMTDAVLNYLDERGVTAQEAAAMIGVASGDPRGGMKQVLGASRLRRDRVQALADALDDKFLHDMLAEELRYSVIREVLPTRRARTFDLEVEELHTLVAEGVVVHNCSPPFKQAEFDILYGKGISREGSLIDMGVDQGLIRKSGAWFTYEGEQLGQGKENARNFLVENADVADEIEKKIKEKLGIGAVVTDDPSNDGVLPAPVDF
Mtb bLac sens – beta-lactam sensitization of Mtb H37Rv, H37Rv. M. tuberculosis H37Rv growth with meropenem, percent inhibition. inhibition, % at 25 µM. 0.27% of 330,000 active. AID 434955, 2010;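 also: growth measured after seven days incubation then overnight dye step; 0% = bacteria only wells and 100% = bacteria with antibiotic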
FBA Mtb inh – Mtb FBA enzyme inhibitors, primary screen, biochemical, fluorescence, strain H37Rv; Fructose-bisphosphate aldolase (Mycobacterium tuberculosis (strain ATCC 25618 / H37Rv)), …; purified M. tuberculosis FBA, fluorescence read-out; inhibition, % at 1 µM; 2.3% of 360,000 active; in the data active = inhibition above about 27%;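 also: 0% = vehicle and 100% = reference inhibitor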
Rv3671c protease – Rv3671c serine protease inhibitors, primary screen, biochemical, fluorescence polarization, M. tuberculosis H37Rv. AID 2606, 2010. inhibition, % at 5.96 µM. 0.048% of 320,000 active; in the data active = inhibition above about 38%;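 also: extracellular domain of Rv3671c used as enzyme; 0% = enzyme with DMSO and 100% = no enzyme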
GFP chromo cs – counter-screen: blocks GFP chromophore formation, dose response, counter-screen, biochemical, fluorescence, homogeneous; 83% of 2,100 active; EC50, µM; cell-free GFP chromophore formation; shares compounds with RecA intein inh
An asterisk follows results filed as active; . = no result shown. Unless noted, no rule for the calls is given here.

SMILES | UGM FP inh | GDH-TPI counter | RecA intein inh | Mtb bLac sens | FBA Mtb inh | Rv3671c protease | GFP chromo cs
Oc1ccc(/C=N/NC(=S)NCc2ccco2)cc1 | -0.3 | 14.3 | 1.7 | 42.7 | 0.8 | -7.5 | .
COc1cc2c(cc1OC)CN(C(=O)CCNC(=O)c1ccccc1Cl)CC2 | -0.5 | 3.2 | . | 1.3 | -0.8 | 1.7 | .
CCc1ccc(Nc2n[n+](-c3ccccc3)c(-c3c(Cl)cccc3Cl)s2)cc1 | 2.0 | 16.8 | 49.1* | 99.8 | 1.0 | 11.9 | 15.6*
CS(=O)(=O)c1ccc(C(=O)OCc2nnc(-c3ccc(Cl)cc3)o2)cc1[N+](=O)[O-] | -2.7 | 2.5 | 66.6* | -2.3 | 86.7* | -10.4 | 6.81*
Cc1ccccc1OCC(=O)NCCC(=O)O | 2.2 | 6.6 | -0.8 | 6.3 | -0.1 | 7.6 | .
Cc1c([N+](=O)[O-])cnc(Sc2ccccc2)c1[N+](=O)[O-] | 0.3 | -1.5 | 85.3* | 98.3 | -2.8 | 9.8 | 0.18*
CCCCc1cc(=O)oc2cc(OCC(=O)N3CCC(C(=O)O)(c4ccccc4)CC3)ccc12 | 0.3 | 12.8 | 4.7 | 1.0 | 9.8 | -7.5 | .
COc1cc(-c2cc(-c3ccc(F)cc3)nc(N)c2C#N)ccc1O | 2.5 | -5.4 | 0.8 | 4.4 | 2.0 | -5.3 | .
COc1ccc(-c2nc3ccccc3nc2-c2ccccc2)cc1OC | -0.3 | 31.4* | -11.5 | 4.7 | -1.6 | 0.3 | .
COc1ccc2oc(=N)c(C(=O)Nc3ccccc3)cc2c1 | 2.9 | 10.2 | . | 86.6 | 4.5 | -3.2 | .
C/C(CC(=O)Nc1cc(C)ccn1)=N\NC(=O)C(=O)NC(C)C | -0.1 | 5.7 | 63.6* | -6.7 | 7.9 | -4.9 | 39.2*
CC(=O)C1=C(c2ccc(Br)cc2)C(=O)c2ccccc2C1=O | 2.4 | 13.4 | 58.2* | 97.8 | -0.1 | -23.4 | 3.14*
CCc1nnc(NS(=O)(=O)c2ccc(NC(=S)NC(=O)/C=C/c3ccc(C(C)C)cc3)cc2)s1 | 1.0 | 31.7* | 36.0* | 4.1 | -4.1 | -90.4 | 13.2*
Cc1ccc(S(=O)(=O)NC(=O)Nc2ccc(N(C)C)cc2)cc1 | 2.2 | 0.0 | 49.1* | -9.4 | 0.8 | -29.8 | 19*
C/C(CC(=O)Nc1ccc(F)cc1)=N\NC(=O)COc1ccccc1 | 1.7 | -1.9 | 65.8* | 0.5 | 1.3 | -1.0 | 21.8*
Cc1cc(=O)oc2c(C)c(OC(C)C(=O)NCCCN3CCOCC3)ccc12 (stereo unspecified) | -3.2 | 14.7 | -0.8 | -4.0 | 12.1 | -2.1 | .
CCN(CC)C(=O)c1ccc(-c2cccs2)s1 | 2.0 | 17.5 | 3.0 | 14.4 | 8.5 | -9.7 | .
CCOc1cc(NC(=O)c2ccccn2)c(OCC)cc1NC(=O)c1ccccc1 | -0.9 | 5.1 | -3.8 | -5.8 | 1.1 | -2.8 | .
Cc1ccc(Cn2c(N)c(S(=O)(=O)c3cccs3)c3nc4ccccc4nc32)cc1 | -0.4 | 8.5 | 0.8 | -13.2 | 18.0 | 6.2 | .
COC(=O)CN1C(c2ccc(Cl)cc2)=Nc2ccc(Cl)cc2C1c1ccccc1 (stereo unspecified) | -0.9 | 4.5 | 31.7* | 94.2 | -3.8 | -13.9 | >38
COCCNC(=O)C1(C)CCCN(Cc2csc3ccccc23)C1 (stereo unspecified) | . | 9.8 | . | . | 1.7 | . | .
O=C(CSc1nnc2ccccn12)NNC(=O)c1cccc([N+](=O)[O-])c1 | 1.8 | 3.2 | . | 47.9 | 0.0 | 3.3 | .
O=c1[nH]c(/C=C/c2cccnc2)c([N+](=O)[O-])c(=O)[nH]1 | 0.0 | 17.2 | 40.8* | 0.9 | 3.3 | -0.3 | >38
CCN(CC)CCOC(=O)c1ccc(NC(=O)/C=C/c2cccs2)cc1 | -1.7 | 24.6 | -0.3 | 5.4 | -1.2 | 0.9 | .
O=C(NCCNC(=O)Oc1cccc2ccccc12)Oc1cccc2ccccc12 | . | 2.2 | . | . | 5.0 | . | .
SMILES | UGM FP inh | GDH-TPI counter | RecA intein inh | Mtb bLac sens | FBA Mtb inh | Rv3671c protease | GFP chromo cs
COc1cc(OC)cc(C(=O)NCCCNC(=O)c2ccccn2)c1 | -2.7 | -11.3 | -0.9 | -5.7 | -2.2 | 7.9 | .
Cc1ccc2c(c1)c1c3n2CCN(C(=O)CCl)C3CCC1 (stereo unspecified) | -0.2 | 2.5 | 73.5* | 99.5 | -0.3 | 4.7 | 7.27*
COC(=O)C1=NN(C(C)=O)C2(CC(=O)N(c3cc(C)cc(C)c3)C2=O)C1 (stereo unspecified) | 1.8 | -1.1 | 30.2* | -8.9 | 2.2 | 0.1 | >38
COc1ccc(CC(=O)Nc2cc(S(=O)(=O)Nc3ccc(OC)cc3)ccc2OC)cc1 | 1.4 | 6.6 | . | -9.0 | -0.1 | -12.2 | .
CC1(NC(=O)/C=C/c2nc3ccccc3s2)CCS(=O)(=O)C1 (stereo unspecified) | -2.3 | 3.5 | . | -6.4 | 5.1 | -9.0 | .
COc1ccc(CC(=O)Oc2ccccc2C)cc1 | 1.6 | 3.5 | 2.7 | 7.5 | 0.8 | 11.7 | .
CCC(=O)N(C1=C(NC)C(=O)c2ccccc2C1=O)C(C)C | 0.6 | 4.3 | 45.0* | 5.2 | -6.6 | -38.2 | 38.7*
O=S(=O)(Nc1ncccn1)c1ccc(F)cc1 | -3.5 | 5.1 | 1.0 | -6.0 | -1.2 | . | .
CC(C)n1nc(C(=O)OCC(=O)NCCc2ccc(S(N)(=O)=O)cc2)c2ccccc2c1=O | . | 6.1 | . | . | -2.4 | . | .
O=C(CCN1C(=O)/C(=C/c2cccs2)SC1=S)Nc1ccc(C(=O)O)c(O)c1 | 0.1 | 5.5 | 44.1* | 56.4 | -9.5 | -14.2 | 30.9*
CCOc1ccc(N2C(=O)/C(=C\c3ccc(OC)c(O)c3)S(=O)(=O)C2c2cccc([N+](=O)[O-])c2)cc1 (stereo unspecified) | 1.0 | 6.6 | 81.7* | 80.5 | -1.5 | -1.6 | 14.3*
COc1ccccc1CNS(=O)(=O)CCNC1CC1 | . | 0.5 | . | . | -3.3 | . | .
Cc1ccc(S(=O)(=O)Nc2ccc(O)c3ccccc23)c(C)c1 | -0.4 | -3.3 | 96.8* | 4.2 | 2.5 | . | 0.226*
Cc1cc(OC(C)C(=O)NCc2cccnc2)c2c(C)c(C)c(=O)oc2c1 (stereo unspecified) | -0.8 | -2.7 | 5.7 | -3.2 | 13.6 | -2.8 | .
CC(=O)c1cc(O)c2ccccc2c1O | -0.6 | -0.7 | 70.2* | 3.9 | 0.7 | -40.6 | 6.9*
CC(=O)NC(c1ccccc1)c1cccnc1 (stereo unspecified) | 0.5 | 13.6 | -1.7 | -16.4 | -4.9 | 3.3 | .

From PubChem
